In PubChem BioAssay (NCI):
About 83,000 compounds went through this panel and 20% of them were active in at least one assay; those are over-represented in the sample as a whole.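 A percent growth of 40 corresponds to 60% growth inhibition; 0 means no net growth; -100 means all cells died. Active threshold: below 10.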 Active and inactive are the calls of the source.

tested on: KM12 colon; test: NCI-60 one-dose screen, 48 h (100 = growth as untreated, 0 = no growth, -100 = all killed); conditions: 10 µM unless noted
Procedure: Growth inhibition of the KM12 human tumor cell line is measured as a screen for anti-cancer activity. Cells are grown in 96 well plates and exposed to the test compound for 48 hours. Compounds are tested at a single concentration, which is 10^-5 M for most compounds. The reported endpoint is percent growth (GI% or GIPRCNT), where numbers from 0 - 100% represent growth inhibition, and numbers from -100% - 0 represent cell death. For example, a value of 40 represents 60% growth inhibition. A value of 0 means no net growth occurred over the course of the experiment. A value of -40 indicates 40% of cells at the beginning of the experiment died by the end of the experiment. A value of -100 means all cells are dead at the end of the experiment.
NCI-60 Human Tumor Cell Lines Screen was performed using the standard one-dose NCI protocol, which is described in more detail at https://dtp.cancer.gov/discovery_development/nci-60/default.htm.
Compounds with GIPRCNT values below 10 were considered active. Activity score was based on GIPRCNT using the following formula: […]
Score is 0 for GIPRCNT values of 100 or above, 50 for GIPRCNT values of 0, and 100 for GIPRCNT values of -100.

| SMILES | growth |
| --- | --- |
| C#CCn1cnc2c(Nc3cccc(NC(=O)C=C)c3)ncnc21 | 96.3% (inactive) |
| CCOC(=O)C#Cc1c(C(=O)OCC)nnn1[C@@H]1O[C@H](CO)[C@H]2OC3(CCCCC3)O[C@H]21 | 94.5% (inactive) |
| O=C(c1ccccc1)C1C(=O)N2C(=S)N(c3ccccc3)C(=O)C2C1c1ccc(Cl)cc1 (stereo not given) | 104% (inactive) |
| O=C(Cn1c(-c2ccc([N+](=O)[O-])cc2)nc2ccccc21)NNC(=O)c1cccnc1 | 87.2% (inactive) |
| O=C1/C(=C/c2ccc(F)cc2)COc2ccc(O)cc21 | 45.9% (inactive) |
| COc1ccc2c(c1)[n+]([O-])c(C(=O)/C=C/C=C(\Cl)c1cc(OC)c(OC)c(OC)c1)c(C)[n+]2[O-] | 101% (inactive) |
| COc1cccc(CNc2ncnc3c2ncn3C2OC(CO)C(O)C2O)c1O (stereo not given) | 36.6% (inactive) |
| Cn1c(-c2ccc(Br)cc2)c(O)c(=O)c2c(F)cccc21 | 53.3% (inactive) |
| COc1cc(/C=C/C(=O)c2cccc(Nc3nc(Nc4ccccc4)nc(Nc4ccccc4)n3)c2)cc(OC)c1OC | 52.7% (inactive) |
| CC(C)(C)[Si](C)(C)O[C@H]1C(=O)C=CN2CC=C[C@@H]12 | 104% [100 µM] (inactive) |
| CCCNC(=O)Oc1ccc(/C(=C(/C)Cc2ccc(OC)cc2)c2ccc(OCCCN(C)C)cc2)cc1 | 84.1% (inactive) |
| O=C1/C(=C/c2ccc(Cl)cc2)COc2ccc(O)c(O)c21 | -2.9% (active) |
| C#Cc1cccc(Nc2ncnc3ccc(-c4cncc(NS(C)(=O)=O)c4)cc23)c1 | 36.1% (inactive) |
| O=Cc1ccc([N+](=O)[O-])s1 | 102% (inactive) |
| CC1(C)CCC(S(=O)(=O)c2ccc3c(c2)/C(=N\O)c2cc(S(=O)(=O)N4CCC(O)(c5cccc(C(F)(F)F)c5)CC4)ccc2-3)CC1 | -86.7% (active) |
| CNC(=O)c1cc(Oc2ccc3nc(NC(C)=O)sc3c2)ccn1 | 98.2% (inactive) |
| C=CCn1cc(-c2nc3ccccc3s2)c2cc(-c3ccc4c5c(cccc35)C(=O)N(N)C4=O)ccc21 | 100% (inactive) |
| O=Nc1c(-c2c(O)[nH]c3ncccc23)[nH]c2ccccc12 | 15% (inactive) |
| CCn1c(=S)sc2c(Nc3ccc(F)cc3)nc(-c3cccnc3)nc21 | 69.7% (inactive) |
| COc1ccc(-c2nnc3n(C)c(=O)c4ccccc4n23)cc1N | 28.3% (inactive) |

| SMILES | growth |
| --- | --- |
| O=[N+]([O-])/C(=C/C=C/c1ccccc1)c1ccccc1 | 38.8% (inactive) |
| Cc1nc(-c2ccccc2)cc2c(O)c(C(=O)NN)[nH]c(=O)c12 | 115% (inactive) |
| N#C/C(=C\c1ccc2ccccc2c1)c1cc2ccccc2[nH]1 | 25.5% (inactive) |
| CN(C)CCCn1c2c(c3ncccc3c1=O)C(=O)c1ccccc1-2 | 40.9% (inactive) |
| S=C1CCSC(=S)N1CCCN1C(=S)CCSC1=S | 82.7% (inactive) |
| Cc1cccc(N2CCN(CC(O)COc3ccc(Cl)cc3)CC2)c1 (stereo not given) | 97.1% (inactive) |
| O=S(=O)(Nc1ccc(Cl)cc1)c1ccc(-c2cnc(C3CC3)o2)cc1 | 20.9% (inactive) |
| C=C(C)[C@@H]1CC[C@]2(C(=O)N3CCN(C)CC3)CC[C@]3(C)[C@H](CC[C@@H]4[C@@]5(C)CC(=C/c6ccncc6)/C(=N/O)C(C)(C)[C@@H]5CC[C@]43C)[C@@H]12 | 72.1% (inactive) |
| COc1ccc(C/C(C)=C(/c2ccc(OCCN3CCCCC3)cc2)c2ccc(OC(=O)NCc3ccccc3)cc2)cc1 | -81.2% (active) |
| COCCNC(=O)c1ccc(-c2nc3ccc4[nH]ncc4c3c3c2CCCC3)cc1 | 19.7% (inactive) |
| O=C(CCC(=O)N/N=C/c1ccccc1O)N/N=C/c1ccccc1O | 33% (inactive) |
| CN1CCN(c2ccc(NC(=O)c3nc4ccc5[nH]ncc5c4c4c3CCCC4)cc2C(F)(F)F)CC1 | 37.9% (inactive) |
| C=C(C)[C@@H]1CC[C@]2(C(=O)O)CC[C@]3(C)[C@H](CC[C@@H]4[C@@]5(C)C[C@@H](Cc6cn(CCO[C@@H]7O[C@H](COC(C)=O)[C@H](OC(C)=O)[C@H](OC(C)=O)[C@H]7OC(C)=O)nn6)[C@H](O)C(C)(C)[C@@H]5CC[C@]43C)[C@@H]12 | 55.9% (inactive) |
| N#C/C(=C\c1ccc(Br)cc1)n1nnc2ccc(F)cc21 | -24.7% (active) |
| CCS/C(Nc1ccccc1)=C(\C#N)C(=O)N/N=C/c1ccc(Cl)cc1Cl | 28% (inactive) |
| O=C(CI)NC1Oc2ccccc2-c2oc(=O)c(-c3ccccc3)cc21 (stereo not given) | 2.37% (active) |
| O=C1c2cccnc2C(=O)c2c1c(C(=O)NCCn1ccnc1)c1ccccn21 | 31.3% (inactive) |
| N=C(N)c1ccc(-c2ccc(-c3ccc(F)cc3)o2)o1 | 7.92% (active) |
| O=C1N(Cc2ccccc2Cl)c2ccccc2C12NN=C(c1cccc(Cl)c1)S2 (stereo not given) | 21.4% (inactive) |
| Cc1ccc(Sc2nnc(/N=C3\C(=O)Nc4ccccc43)s2)cc1 | 98.1% (inactive) |
